Data taken from PubChem BioAssay AID1159580 (chemical genetic matrix, 2015).
Values joined by “and” are separate entries in the source; they are usually repeats but may differ in a detail not shown here. Equal entries are not always repeated. Among all 5,500 compounds or so, about 2,000 (36%) were called active. Roughly 18% stayed inconclusive and do not appear here. Cut-off read from the data, not from the text of the source: active = normalized growth mostly below about 0.91 (no sharp cut-off); inconclusive = no clear call, values can overlap the other calls; inactive = mostly above about 0.92. The list shows a part of the results.

Assay: chemical genetic growth profiling, strain panel (AID 1159580);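 note: tested at 20 µM; growth read once vehicle control cultures reached saturation at 30 °C; 1 = growth at the plate median or of vehicle wells; lower values mean less growth of the strain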
Details: S. cerevisiae deletion strains, growth OD

Measured: normalized growth

Cc1cccc(N(C)C(=S)Oc2ccc3ccccc3c2)c1
inactive: locus YAL013W, strain DEP1, hits give low values 0.968 | locus YAL021C, strain ccr4, hits give low values 0.952 | locus YAL026C, strain drs2, hits give low values 0.995 | locus YAL030W, strain snc1, hits give low values 0.996 | locus YBL061C, strain skt5, hits give low values 0.994 | locus YBR009C, strain hhf1, hits give low values 1.02 | locus YBR021W, strain FUR4, hits give low values 0.964 | locus YBR023C, strain chs3, hits give low values 0.981 | locus YBR171W, strain sec66, hits give low values 0.985 | locus YBR229C, strain ROT2, hits give low values 0.943 | locus YBR231C, strain swc5, hits give low values 0.973 | locus YBR279W, strain paf1, hits give low values 1.01 | locus YCL011C, strain gbp2, hits give low values 1 | locus YCL016C, strain dcc1, hits give low values 0.986 | locus YCL029C, strain bik1, hits give low values 0.967 | locus YCL069W, strain vba3, hits give low values 0.989 | locus YCR088W, strain abp1, hits give low values 0.995 | locus YDL005C, strain med2, hits give low values 0.998 | locus YDL035C, strain GPR1, hits give low values 0.979 | locus YDL040C, strain nat1, hits give low values 1.01 | locus YDL074C, strain BRE1, hits give low values 0.948 | locus YDL101C, strain DUN1, hits give low values 0.979 | locus YDL134C, strain PPH21, hits give low values 0.992 | locus YDL185W, strain tfp1, hits give low values 0.915 | locus YDL192W, strain arf1, hits give low values 0.976 | locus YDR001C, strain nth1, hits give low values 0.99 | locus YDR069C, strain doa4, hits give low values 0.985 | locus YDR101C, strain arx1, hits give low values 0.978 | locus YDR150W, strain NUM1, hits give low values 0.971 | locus YDR159W, strain sac3, hits give low values 0.935 | locus YDR162C, strain NBP2, hits give low values 1.01 | locus YDR195W, strain ref2 0.967 | locus YDR297W, strain sur2, hits give low values 0.984 | locus YDR318W, strain mcm21, hits give low values 0.982 | locus YDR334W, strain swr1, hits give low values 1.04 | locus YDR335W, strain msn5, hits give low values 1.01 | locus YDR388W, hits give low values 0.99 | locus YDR392W, strain spt3, hits give low values 0.894 | locus YDR502C, strain sam2, hits give low values 0.983 | locus YEL003W, strain gim4, hits give low values 1 | locus YEL037C, strain rad23, hits give low values 0.99 | locus YEL061C, strain CIN8 (second series), hits give low values 0.989 | locus YEL061C, strain CIN8, hits give low values 0.987 | locus YER015W, strain faa2, hits give low values 0.991 | locus YER016W, strain bim1, hits give low values 0.993 | locus YER110C, hits give low values 0.983 | locus YER111C, strain swi4, hits give low values 1.01 | locus YER155C, strain BEM2 (second series), hits give low values 1.02 | locus YER155C, strain BEM2, hits give low values 0.979 | locus YER167W, strain BCK2, hits give low values 0.976 | locus YFR010W, strain ubp6, hits give low values 1.01 | locus YGL078C, strain dbp3, hits give low values 0.98 | locus YGL086W, strain mad1, hits give low values 0.962 | locus YGL167C, strain pmr1, hits give low values 0.984 | locus YGL173C, strain kem1, hits give low values 0.985 | locus YGL227W, strain vid30, hits give low values 1.02 | locus YGL240W, strain doc1, hits give low values 0.951 | locus YGL248W, strain PDE1, hits give low values 0.974 | locus YGL253W, strain hxk2, hits give low values 0.986 | locus YGR078C, strain PAC10, hits give low values 0.979 | locus YGR135W, strain pre9, hits give low values 0.997 | locus YGR252W, strain gcn5, hits give low values 1.02 | locus YHR013C, strain ard1, hits give low values 1 | locus YHR027C, strain rpn1, hits give low values 0.989 | locus YHR030C, strain SLT2, hits give low values 0.986 and 0.935 | locus YHR079C, strain IRE1 (second series), hits give low values 0.984 | locus YHR079C, strain IRE1, hits give low values 0.941 | locus YHR094C, strain hxt1, hits give low values 0.981 | locus YHR129C, strain ARP1, hits give low values 0.969 | locus YHR142W, strain chs7, hits give low values 1 | locus YHR200W, strain rpn10, hits give low values 0.961 | locus YIL066C, strain RNR3, hits give low values 0.958 | locus YIL073C, strain SPO22, hits give low values 0.964 | locus YIL125W, strain kgd1, hits give low values 0.981 | locus YIR030C, strain dcg1, hits give low values 0.966 | locus YJL092W, strain hpr5, hits give low values 0.99 | locus YJL095W, strain BCK1 (second series), hits give low values 0.993 | locus YJL095W, strain BCK1, hits give low values 0.993 and 0.928 | locus YJL115W, strain asf1, hits give low values 1 | locus YJL129C, strain trk1, hits give low values 0.922 | locus YJL134W, strain LCB3, hits give low values 0.989 | locus YJL154C, strain vps35, hits give low values 0.998 | locus YJL164C, strain tpk1, hits give low values 0.997 | locus YJL166W, strain qcr8, hits give low values 0.99 | locus YJL168C, strain set2, hits give low values 0.984 | locus YJL187C, strain SWE1 (second series), hits give low values 0.974 | locus YJR043C, strain POL32, hits give low values 0.997 | locus YJR066W, strain TOR1, hits give low values 0.878
active: locus YDR137W, strain rgp1, hits give low values 1.33 [resistant]
